NPC1 promoter act – NPC1 promoter activation; Huh7 NPC1 promoter luciferase reporter, 24 h; Potency, µM (titrated, usually from 9.22 µM), for inactives: at the top dose activation, hits mostly activators; 320,000 compounds, 2.4% hits; AID 485313; note: % of control where 0% means no effect; nearly all actives have a fitted effect of over 60% in size
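Huh7 reporter cells (NPC1 promoter driving luciferase) are dosed with compound for 24 h at 37 °C, 5% CO2; luciferase detection reagent is then added and luminescence measured after 10 min at ambient temperature.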
Rab9 prom act – Rab9 promoter activation. 320,000 compounds, 2.8% hits. Potency, µM (titrated, usually from 9.22 µM), for inactives: at the highest dose activation, negative = inhibition, usual class: activators. Huh7 Rab9 promoter-luciferase reporter, luminescence, 24 h; note: % of control where 0% means no effect; nearly all actives have a fitted effect of over 60% in size
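Huh7 cells stably carrying a Rab9 promoter-luciferase reporter, 1500 cells per well in OP-MEM I with 10% FBS, treated with compound 24 hours at 37C. Luciferase activity read by luminescence after 10 minutes with Amplite reagent.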
FLuc counter – firefly luciferase modulation, counter-screen for miR-21 project; P08659; purified FLuc, Km substrates, luminescence inhibition; Potency, µM (titrated, usually from 57.5 µM), inactives show at the highest dose activity change, negative = inhibition, most hits filed as inhibitors; 360,000 compounds, 6.9% hits;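 note: plate controls were vehicle for no effect and reference inhibitor for full effect; nearly all actives have a fitted effect of over 55% in size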
Target sequence (P08659 whole entry, looked up): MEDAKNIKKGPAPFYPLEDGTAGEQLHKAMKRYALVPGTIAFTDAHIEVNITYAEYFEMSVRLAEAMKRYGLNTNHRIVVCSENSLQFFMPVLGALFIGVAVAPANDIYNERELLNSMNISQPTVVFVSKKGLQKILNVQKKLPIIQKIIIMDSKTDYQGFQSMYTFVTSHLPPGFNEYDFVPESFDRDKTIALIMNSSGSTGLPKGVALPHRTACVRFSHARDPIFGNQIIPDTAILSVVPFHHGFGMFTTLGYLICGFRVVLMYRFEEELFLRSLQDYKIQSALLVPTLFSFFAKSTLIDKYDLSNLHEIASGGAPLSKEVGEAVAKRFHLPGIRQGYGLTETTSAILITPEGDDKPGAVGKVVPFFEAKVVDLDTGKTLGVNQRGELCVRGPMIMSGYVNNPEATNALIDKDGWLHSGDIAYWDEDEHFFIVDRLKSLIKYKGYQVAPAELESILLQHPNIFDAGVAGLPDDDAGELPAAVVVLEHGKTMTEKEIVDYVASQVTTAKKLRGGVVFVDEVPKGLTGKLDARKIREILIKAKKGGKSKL
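Purified P. pyralis luciferase (10nM final) with 10uM D-luciferin and 10uM ATP (Km levels) in 50mM Tris acetate pH 7.5, 10mM Mg acetate, 0.01% Tween-20, 0.05% BSA; qHTS 6-point titration, ~60 µM downward; luminescence read.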
SMN2 splice enh – SMN2 splice variant enhancement; HEK293 SMN2-luciferase splicing reporter, luminescence, 30-36 h; Potency, µM (titrated, usually from 46.1 µM), inactives show top-dose activity change, positive = activation, actives largely listed as activators; 210,000 compounds, 2.8% hits; note: % of control where 0% means no effect; nearly all actives have a fitted effect of over 55% in size
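qHTS luciferase splicing reporter: luminescence rises when SMN2 exon 7 is included in transfected HEK293 cells. Compound exposure lasted 30-36 h at 37C, with 4.5 mM final sodium butyrate as control, followed by a ONE-Glo read.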
ELG1 repair inh – inhibitors of ELG1-dependent DNA repair in HEK293T cells | HEK293T ELG1-luciferase reporter, luminescence, 16 h; DNA damage induced by 5-fluorouridine | Potency, µM (doses to about 46.1 µM), for inactives: at the highest dose activity change, negative = inhibition, usual class: inhibitors | 330,000 compounds, 2.3% hits | AID 504467; note: % is set by controls: 0 for no effect and ±100 for the full control effect; nearly all actives have a fitted effect of over 55% in size
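Quantitative HTS, concentration-response format. 2,000 cells/well co-treated with 5-fluorouridine and compound, 16 hr in 5% CO2 at 37 °C; ONE-Glo luminescence read after 30 min.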
ELG1 genotox – induces genotoxicity in HEK293T cells with luciferase-tagged ELG1 | HEK293T ELG1-luciferase reporter, luminescence, 16 h | Potency, µM (titrated, usually from 46 µM), for the others: at the top dose activity change, positive = activation, usual class: activators | 330,000 compounds, 1.3% hits | AID 504466; note: % of control where 0% means no effect; nearly all actives have a fitted effect of over 60% in size
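Step 1: seed 2,000 HEK293T ELG1-luciferase cells per well. Step 2: add compound or DMSO, incubate 16 hr at 37 °C. Step 3: ONE-Glo, 30 min at room temperature, read luminescence.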
Active calls of the source: *; ? = inconclusive; / = no result given; [ ] = another dose, or the depositor's remark. The list is not random: actives were taken first. Their share in the collection is about 9.3%. Calls come from the whole dose curve; as a rule, active = well fitted curve in the direction sought with a large enough effect; inconclusive = small, poorly fitted or top-dose-only effect, or another doubt; inactive = no such curve, though single readings can be large; an effect the other way counts as inactive or inconclusive. Potency is the fitted concentration of half-maximal effect.

SMILES	NPC1 promoter act	Rab9 prom act	FLuc counter	SMN2 splice enh	ELG1 repair inh	ELG1 genotox
CC(=O)c1c(C)[nH]c(C(=O)OCC(=O)NCCc2ccc(F)cc2)c1C	-3%	3%	1%	-19%	21µM*	-5%
O=C(Cn1cnc2ccccc21)c1ccc(Br)cc1	1%	3%	-19%	/	-1%	1%
O=C(CCc1ccccc1)c1ccc2c(c1)OCCCO2	3.2µM*	0.63µM*	4.3µM*	?	?	4.1µM*
Brc1ccc(-c2nc(-c3ccccc3)no2)o1	3.5µM*	2.5µM*	12µM*	18µM*	?	8.2µM*
Cc1cc(-c2onc(C)c2C(N)=O)no1	-2%	-2%	2%	/	2%	0%
CCn1c(/C=N/Nc2ccc(C(=O)O)cc2)nc2ccccc21	15%	-1%	11µM*	3%	-4%	1%
O=Cc1cc(N=Nc2cccc(C(=O)O)c2)ccc1O	?	?	11µM*	15%	11%	-2%
COc1ccc(N(CC(=O)Nc2ccc(C)c(C)c2)C2=NC3CS(=O)(=O)CC3S2)cc1 (stereo unspecified)	0%	0%	1%	/	12%	2%
CCCCCCCC/C=C\C/C=C\C=C\C(O)CCCC(=O)O (stereo unspecified)	/	/	/	-4%	/	/
CN(C)S(=O)(=O)c1ccc(SCC(=O)Nc2ccc3c(c2)OCCO3)nc1	11%	-1%	21µM*	/	?	1%
CCCCN1CCCCC1C(=O)Nc1c(C)cccc1C (stereo unspecified)	-1%	-3%	2%	-8%	9%	-9%
CCC(CC)COC(=O)C1=C(C)NC(=O)NC1c1cc(OC)ccc1OC (stereo unspecified)	-4%	-4%	6%	/	-25%	7%
COc1ccc(-c2cc(-c3nnc(COC(=O)CC4CCCC4)o3)c3ccccc3n2)cc1OC	3%	-1%	?	-10%	21µM*	-7%
O=C(C[n+]1cccc2ccccc21)c1ccc(Cl)cc1	0%	-1%	-2%	/	15%	-8%
Cc1ccc2nc(-c3cccnc3)oc2c1	?	1.3µM*	8.5µM*	?	?	?
O=C(/C=C/c1ccccc1)Nc1nc(-c2ccncc2)cs1	1%	-6%	2.7µM*	-75%	?	-1%
COc1ccc(N2CC(C(=O)Nc3nc(-c4ccccc4)c(C(C)=O)s3)CC2=O)c(OC)c1 (stereo unspecified)	-2%	-8%	1%	/	-6%	-5%
Cc1ccc(S(N)(=O)=O)cc1NC(=O)/C=C/c1cccs1	-4%	-1%	-12%	-11%	3%	0%
Clc1ccc(-c2nc(C3CCCCC3)no2)cc1	3.2µM*	3.2µM*	4.8µM*	?	?	12%
Cc1nc(SCC(=O)c2ccc(F)cc2)n[nH]1	7%	-1%	-11%	2%	0%	1%
COc1ccc(-n2nc3c(c2NC(=O)CBr)CSC3)cc1	-1%	-3%	3%	/	?	2%
Cc1ccc(CN2CCNC(=O)C2CC(=O)NC2CCCCCC2)o1 (stereo unspecified)	0%	-8%	0%	/	9%	2%
O=C(N/N=C/C=C/c1ccccc1)c1ccccn1	?	3.5µM*	17µM*	/	?	?
CCC(=O)CCC(=O)c1ccc2ccccc2c1	?	?	15µM*	14µM*	?	?
COc1ccc(S(=O)(=O)N(CCc2ccccc2)CC(=O)N/N=C/c2ccc3c(c2)OCO3)cc1	0%	-3%	1%	-9%	16µM*	-2%
SMILES	NPC1 promoter act	Rab9 prom act	FLuc counter	SMN2 splice enh	ELG1 repair inh	ELG1 genotox
COc1cc(/C=N/NC(=O)COc2cc(C)cc(C)c2)ccc1OS(=O)(=O)c1ccc(C)cc1	-10%	-9%	2%	-60%	?	-6%
O=C(/C=C\c1ccco1)Nc1nc(-c2ccccc2)cs1	13%	?	12µM*	?	?	3%
O=C1c2ccccc2C(=O)c2c1oc(C(F)(F)F)c2C(=O)c1ccccc1	-35%	-26%	-5%	-65%	?	-13%
O=C(O)c1ccc(COc2ccccc2Cl)cc1	14%	24%	21µM*	12%	?	2%
C/C(=N\Nc1cc(C)nc(-c2ccccc2)n1)c1cccc([N+](=O)[O-])c1	-3%	-2%	?	/	15µM*	-15%
Cc1ccsc1/C=N/NC(=O)Nc1ccccc1	3.2µM*	1.6µM*	2.7µM*	16µM*	?	?
COc1ccc(NC(=O)Cn2c(=O)c(-c3cc(C)ccc3NC(C)=O)nc3ccccc32)c(OC)c1	/	/	-2%	/	/	/
COCC(C)NC(=O)c1cc(-c2ccc(O)cc2)on1 (stereo unspecified)	27%	25%	-20%	9%	?	?
Cc1ccc(-c2nc(-c3ccccn3)no2)cc1[N+](=O)[O-]	0.32µM*	0.32µM*	1.5µM*	/	?	2.1µM*
CCCOc1cccc(C(=O)N/N=C/c2ccoc2)c1	6%	23%	13µM*	/	?	?
Cc1nc2ccccc2oc1=O	/	/	/	10%	/	/
CC1CCCC(C)N1C(=O)c1cc(-c2ccc(Cl)c(Cl)c2)on1 (stereo unspecified)	?	?	12µM*	27%	?	13%
O=C(CCCc1ccccc1)Nc1cccc(C(=O)O)c1	0.32µM*	0.25µM*	0.38µM*	1.6µM*	?	0%
CCc1ccc(NC(=O)CCNS(=O)(=O)c2ccc3c(c2)CCCC(=O)N3)cc1	/	/	8%	/	/	/
COc1cc(C(=O)NCC(c2cccs2)N2CCOCC2)cc(OC)c1OC (stereo unspecified)	-3%	0%	2%	/	?	2%
CC(C)C(C)(C#N)NC(=O)CSc1ncnc2sc(-c3ccccc3)cc12 (stereo unspecified)	0%	-2%	?	/	?	-7%
CC1CCN(S(=O)(=O)c2cccc(C(=O)NCc3cccs3)c2)CC1	-4%	-1%	-1%	6%	-9%	-2%
CCN(CC)C(=O)[C@H]1CC(CC(=O)NCc2ccc(OC)c(OC)c2)C(=O)N2CCc3c([nH]c4ccccc34)[C@]12C (stereo partly specified)	/	/	/	/	-5%	-3%
COc1ccc(C(=O)/C=C\N2CCOCC2)cc1	14%	15%	24µM*	/	?	?
CCN(CC)c1ncnc2c1cnn2Cc1ccc(C)cc1	2%	-5%[1.84 µM]	5%	/	1%	-1%
c1ccc2c(N3CCOCC3)nc(N3CCOCC3)nc2c1	-3%	-6%	4%	5%	?	1%
